Data from PubChem BioAssay AID1159580 (chemical genetic matrix, 2015).
Values joined by “and” are separate entries in the source; they are usually repeats but may differ in a detail not shown here. Equal values may be shown once. Out of some 5,500 compounds screened, about 2,000 (36%) were called active. Another 18% or so got no clear call; they are omitted. Rule as the data show it: active = normalized growth mostly below about 0.91 (no sharp cut-off); inconclusive = no clear call, values can overlap the other calls; inactive = mostly above about 0.92. The list shows a part of the results.

Assay: chemical genetic growth profiling, strain panel (AID 1159580);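 also: tested at 20 µM; growth read once vehicle control cultures reached saturation at 30 °C; 1 = growth at the plate median or of vehicle wells; lower values mean less growth of the strain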
Settings: S. cerevisiae deletion strains, growth OD

Measured: normalized growth

C[N+]1(C)CCCC(OC(=O)C(O)(c2ccccc2)c2ccccc2)C1 (configuration not stated)
inactive: locus YBR021W, strain FUR4, stronger effect = lower value 1.01 | locus YBR229C, strain ROT2, stronger effect = lower value 1.01 | locus YCL029C, strain bik1, stronger effect = lower value 0.988 | locus YDL035C, strain GPR1, stronger effect = lower value 1.02 | locus YDL074C, strain BRE1, stronger effect = lower value 1.01 | locus YDL101C, strain DUN1, stronger effect = lower value 0.999 | locus YDL185W, strain tfp1, stronger effect = lower value 0.961 | locus YDL192W, strain arf1, stronger effect = lower value 0.983 | locus YDR101C, strain arx1, stronger effect = lower value 1 | locus YDR150W, strain NUM1, stronger effect = lower value 1 | locus YDR162C, strain NBP2, stronger effect = lower value 1.01 | locus YDR318W, strain mcm21, stronger effect = lower value 0.976 | locus YDR388W, stronger effect = lower value 0.997 | locus YDR502C, strain sam2, stronger effect = lower value 0.989 | locus YEL061C, strain CIN8, stronger effect = lower value 0.999 | locus YER110C, stronger effect = lower value 0.968 | locus YER155C, strain BEM2, stronger effect = lower value 1 | locus YER167W, strain BCK2, stronger effect = lower value 0.995 | locus YGL078C, strain dbp3, stronger effect = lower value 0.976 | locus YGL086W, strain mad1, stronger effect = lower value 1.02 | locus YGL248W, strain PDE1, stronger effect = lower value 1 | locus YGR078C, strain PAC10, stronger effect = lower value 1 | locus YGR135W, strain pre9, stronger effect = lower value 0.937 | locus YGR252W, strain gcn5, stronger effect = lower value 0.936 | locus YHR030C, strain SLT2, stronger effect = lower value 1 and 1.03 | locus YHR079C, strain IRE1 (second series), stronger effect = lower value 0.982 | locus YHR079C, strain IRE1, stronger effect = lower value 1.02 | locus YHR094C, strain hxt1, stronger effect = lower value 0.996 | locus YHR129C, strain ARP1, stronger effect = lower value 1 | locus YHR200W, strain rpn10, stronger effect = lower value 0.975 | locus YIL066C, strain RNR3, stronger effect = lower value 1.01 | locus YIL073C, strain SPO22, stronger effect = lower value 0.937 | locus YIL125W, strain kgd1, stronger effect = lower value 0.997 | locus YIR030C, strain dcg1, stronger effect = lower value 0.978 | locus YJL095W, strain BCK1, stronger effect = lower value 0.969 and 1.02 | locus YJL134W, strain LCB3, stronger effect = lower value 1 | locus YJL168C, strain set2, stronger effect = lower value 0.998 | locus YJL187C, strain SWE1 (second series), stronger effect = lower value 1.01 | locus YJR043C, strain POL32, stronger effect = lower value 1.03 | locus YJR066W, strain TOR1, stronger effect = lower value 0.986 | locus YKL009W, strain mrt4, stronger effect = lower value 1 | locus YKL068W, stronger effect = lower value 0.991 | locus YKL085W, strain MDH1 (second series), stronger effect = lower value 0.97 | locus YKL085W, strain MDH1, stronger effect = lower value 0.97 | locus YKR001C, strain vps1, stronger effect = lower value 0.99 | locus YLR039C, strain RIC1, stronger effect = lower value 0.94 | locus YLR058C, strain SHM2, stronger effect = lower value 0.998 | locus YLR102C, strain apc9, stronger effect = lower value 0.982 | locus YLR113W, strain HOG1, stronger effect = lower value 1.02 | locus YLR262C, strain YPT6, stronger effect = lower value 0.979 | locus YLR268W, strain sec22, stronger effect = lower value 0.996 | locus YLR330W, strain CHS5, stronger effect = lower value 0.994 | locus YLR342W, strain FKS1 (second series), stronger effect = lower value 1.01 | locus YLR371W, strain rom2, stronger effect = lower value 0.985 | locus YLR418C, strain cdc73, stronger effect = lower value 0.969 | locus YML016C, strain PPZ1, stronger effect = lower value 1 | locus YML032C, strain rad52, stronger effect = lower value 0.996 | locus YML124C, strain tub3, stronger effect = lower value 0.991 | locus YMR078C, strain ctf18, stronger effect = lower value 0.97 | locus YMR223W, strain ubp8, stronger effect = lower value 0.951 | locus YMR307W, strain GAS1, stronger effect = lower value 1.03 | locus YNL067W, strain RPL9B, stronger effect = lower value 0.997 | locus YNL153C, strain GIM3, stronger effect = lower value 1 | locus YNL183C, strain NPR1, stronger effect = lower value 0.983 | locus YNL233W, strain BNI4, stronger effect = lower value 0.997 | locus YNL250W, strain rad50, stronger effect = lower value 0.962 | locus YNL271C, strain bni1, stronger effect = lower value 0.981 | locus YNL298W, strain CLA4, stronger effect = lower value 0.968 | locus YNL307C, strain MCK1, stronger effect = lower value 0.981 | locus YNL322C, strain KRE1, stronger effect = lower value 0.99 | locus YNR052C, strain pop2, stronger effect = lower value 0.975 | locus YOL006C, strain TOP1, stronger effect = lower value 0.969 | locus YOL012C, strain htz1 0.94 | locus YOL147C, strain pex11, stronger effect = lower value 0.993 | locus YOR061W, strain CKA2, stronger effect = lower value 0.999 | locus YOR069W, strain VPS5, stronger effect = lower value 1 | locus YOR136W, strain idh2, stronger effect = lower value 0.996 | locus YOR144C, strain elg1, stronger effect = lower value 0.993 | locus YOR184W, strain ser1, stronger effect = lower value 0.981 | locus YOR231W, strain MKK1, stronger effect = lower value 1.02 | locus YOR316C, strain cot1, stronger effect = lower value 0.983 | locus YPL256C, strain CLN2, stronger effect = lower value 1.03 | locus YPR119W, strain clb2, stronger effect = lower value 0.979 | locus YPR141C, strain kar3, stronger effect = lower value 0.983 | locus YPR163C, strain tif3, stronger effect = lower value 0.984 | locus YPR167C, strain met16, stronger effect = lower value 0.987 | strain wtn01, stronger effect = lower value 0.975
